Measurements: PubChem BioAssay (NCI)
The panel holds about 83,000 compounds, 20% with a hit somewhere; the sample as a whole holds those more often.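 Note: values are percent growth. 100 is the growth of untreated cells, values between 100 and 0 indicate rising inhibition; between -100 and 0 indicates cell death.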 Calls of active or inactive are those of the source. The calls were made as follows: active = growth percent below 10; inactive = the rest.

Each compound was assayed on MDA-MB-435 melanoma (assay: NCI-60 one-dose screen, 48 h (100 = growth as untreated, 0 = no growth, -100 = all killed)). Conditions: 10 µM unless noted.
In the case of `COc1cccc(C2C3=C(COC3=O)N(CCO)c3cc4c(cc32)OCCO4)c1` (stereo not given), the growth is reported as -28.2% (active). In the case of `CCN=c1sc2c(n1NC(=O)c1cc3ccc1CCc1ccc(cc1)CC3)C(=O)c1ccccc1C2=O`, the growth is reported as -97.1% (active). In the case of `COc1cccc(/C=C/C(=O)/C=C(/C=C/c2cccc(OC)c2OC)OB(F)F)c1OC`, the growth is reported as 14.8% (inactive). With `COc1ccc(Nc2nccc(Nc3ccc4[nH]ncc4c3)n2)cc1` the growth was 34.9% (inactive). `O=c1n(C2OC(CO)C(O)C2O)ccc2nccn12` (stereo not given) was tested, and the growth was 102% (inactive). With `C=CCn1c(SCC(=O)Nc2ccc(C(=O)/C=C/c3ccc(Cl)cc3)cc2)nnc1-c1ccc(Cl)c(Cl)c1` the growth was 37.9% (inactive). For `NCCNc1ccc([N+](=O)[O-])cc1`, the growth was 113% (inactive). In the case of `O=C1CC2C=CCN2C=C1NC(=O)c1ccccc1` (stereo not given), the growth is reported as 105% (inactive). In the case of `O=C(/C=C/c1ccc(Cl)cc1)c1ccc(Nc2ccnc3cc(Cl)ccc23)cc1`, the growth is reported as 64.8% (inactive). For `COc1cccc(-c2nn(-c3ccccc3)cc2-c2ccnc(-c3cccnc3)c2)c1`, the growth was 97.7% (inactive). `Cc1nc2sc(C(=O)Nc3ccccc3)c(N)c2cc1C(O)c1ccccc1` (stereo not given) was tested, and the growth was -18.3% (active). For `COC(=O)c1c(C(=O)OC)c2ccc3c4ncccc4ccc3n2c1C(=O)c1ccc(C)cc1`, the growth was 102% (inactive). `CN1CCN(Cc2ccc(NC(=O)c3cncc(C#Cc4c(N)ncc5ccccc45)c3)cc2C(F)(F)F)CC1` was tested, and the growth was -90.3% (active). With `O=C(NCCN1CCOCC1)c1cncnc1Nc1ccc2c(ccn2Cc2ccccn2)c1` the growth was 99.9% (inactive). In the case of `CCCCCCCCOC(=O)c1c(C)[nH]c(/C=C2\N=C(c3ccc[nH]3)C=C2OC)c1C`, the growth is reported as -19.4% (active). `COc1ccc(Nc2nc(Nc3cc(C)[nH]n3)c3cc(OC)c(OC)cc3n2)cc1` was tested, and the growth was -97.5% [20 µM] (active). With `O=C1c2c(c3c4cccnc4[nH]c3c3ccc4ccccc4c23)C(=O)N1O` the growth was 47.9% (inactive). For `CCOC(=O)c1c2c(n3ccc(NC(=O)CCN4CCCC4)cc13)C(=O)c1ncccc1C2=O`, the growth was -68.5% (active). In the case of `COC(=O)c1c(C)nc(C)c2c1C(=O)C(Br)=C(NCCN1CCOCC1)C2=O`, the growth is reported as 56.1% (inactive). `CCN1C(=O)N(CC)C2C1NC(=S)N2/N=C/C=C/c1ccccc1` (stereo not given) was tested, and the growth was -42.1% (active). For `COCCNC(=O)Cc1cc(-c2ccc(Cl)cc2)n(-c2ccccc2)c1C`, the growth was 93.7% (inactive). For `Cc1nn(C)c2ncnc(Nc3ccccc3Br)c12`, the growth was 106% (inactive). `CCOC(=O)c1cnc2sc(-c3ccc(OC)cc3)nc2c1Cl` was tested, and the growth was 87.7% (inactive). `C=C(CNCCO)[C@@H]1CC[C@]2(CO)CC[C@]3(C)[C@H](CC[C@@H]4[C@@]5(C)CCC(NCCO)C(C)(C)[C@@H]5CC[C@]43C)[C@@H]12` (stereo not given in full) was tested, and the growth was 70.2% (inactive). In the case of `O=C1c2c(c3c4cc(F)ccc4oc3c3[nH]c4ccccc4c23)C(=O)N1O`, the growth is reported as 48.9% (inactive). `Cc1nn(-c2ccccc2)c(Oc2ccccc2)c1/C=N/NC(=O)Cn1c(=O)sc2ccccc21` was tested, and the growth was 54.3% (inactive). For `O=S(=O)(Nc1ccc(Br)cc1)c1ccc(-c2cnc(C3CC3)o2)cc1`, the growth was -9% (active). With `O=C1c2ccccc2C(=O)c2cc(Cn3c[n+](Cc4ccc5ccccc5c4)c4ccccc43)ccc21` the growth was 38.4% (inactive). In the case of `Cc1cc2c(c(C)n1)CN(C(=O)Nc1nc(-c3cncs3)ccc1N)C2`, the growth is reported as 102% (inactive). For `CC(C)n1cc(C2=C(c3cccc4ccccc34)C(=O)NC2=O)c2cc(Br)ccc21`, the growth was 61.6% (inactive). In the case of `Oc1c(Cl)cc(Cl)c2ccc(CN3CCNCC3)nc12`, the growth is reported as 58.6% (inactive). For `CCN1CCN(c2cc(C(=O)Nc3cccc(Nc4ccc5c(OC)cccc5n4)c3)cc(C(F)(F)F)c2)CC1`, the growth was 1.29% (active). `C#CCOc1ccc(C2=NN(C)C3N=C(Cl)c4ncn(C)c4N23)cc1OCC#C` (stereo not given) was tested, and the growth was 108% (inactive). `CC(C)=CC(=O)C1C(=O)c2ccccc2C1=O` was tested, and the growth was 98.9% (inactive). `COc1cc(NC(=O)c2cncnc2Nc2ccc3c(ccn3Cc3cccc(F)c3)c2)cc(OC)c1` was tested, and the growth was -4.76% (active). `CCCC[N+]1(C)CCN=C1Cc1ccccc1` (stereo not given) was tested, and the growth was 104% (inactive). In the case of `O=C(COc1ccc(/C=C2\Oc3ccccc3C2=O)cc1)Nc1nccs1`, the growth is reported as 69.4% (inactive). `CN1CCN(Cc2ccc(NC(=O)c3cncc(C#Cc4c(N)ncc5cc(F)ccc45)c3)cc2C(F)(F)F)CC1` was tested, and the growth was 26.4% (inactive). In the case of `Nc1cc(-c2ccc(Cl)cc2)nn1-c1nc(-c2ccc(Br)cc2)cs1`, the growth is reported as 99.7% (inactive). In the case of `O=c1c(Cc2ccc(F)cc2)cc(-c2ccccc2)nn1C/C(=N/O)c1ccccc1`, the growth is reported as 48.8% (inactive).

What follows are compounds tested on SW-620 colon in the same assay as above. Conditions: 10 µM unless noted.
With `COc1cccc(C2C3=C(COC3=O)N(CCO)c3cc4c(cc32)OCCO4)c1` (stereo not given) the growth was 17.7% (inactive). For `CCN=c1sc2c(n1NC(=O)c1cc3ccc1CCc1ccc(cc1)CC3)C(=O)c1ccccc1C2=O`, the growth was -56.6% (active). In the case of `COc1cccc(/C=C/C(=O)/C=C(/C=C/c2cccc(OC)c2OC)OB(F)F)c1OC`, the growth is reported as 16.4% (inactive). For `COc1ccc(Nc2nccc(Nc3ccc4[nH]ncc4c3)n2)cc1`, the growth was 24.8% (inactive). `O=c1n(C2OC(CO)C(O)C2O)ccc2nccn12` (stereo not given) was tested, and the growth was 94.4% (inactive). For `C=CCn1c(SCC(=O)Nc2ccc(C(=O)/C=C/c3ccc(Cl)cc3)cc2)nnc1-c1ccc(Cl)c(Cl)c1`, the growth was 90.9% (inactive). With `NCCNc1ccc([N+](=O)[O-])cc1` the growth was 112% (inactive). In the case of `O=C1CC2C=CCN2C=C1NC(=O)c1ccccc1` (stereo not given), the growth is reported as 109% (inactive). With `O=C(/C=C/c1ccc(Cl)cc1)c1ccc(Nc2ccnc3cc(Cl)ccc23)cc1` the growth was 60.7% (inactive). `COc1cccc(-c2nn(-c3ccccc3)cc2-c2ccnc(-c3cccnc3)c2)c1` was tested, and the growth was 109% (inactive). With `Cc1nc2sc(C(=O)Nc3ccccc3)c(N)c2cc1C(O)c1ccccc1` (stereo not given) the growth was 24.1% (inactive). `COC(=O)c1c(C(=O)OC)c2ccc3c4ncccc4ccc3n2c1C(=O)c1ccc(C)cc1` was tested, and the growth was 98.8% (inactive). In the case of `CN1CCN(Cc2ccc(NC(=O)c3cncc(C#Cc4c(N)ncc5ccccc45)c3)cc2C(F)(F)F)CC1`, the growth is reported as -71.3% (active). `O=C(NCCN1CCOCC1)c1cncnc1Nc1ccc2c(ccn2Cc2ccccn2)c1` was tested, and the growth was 98% (inactive). For `CCCCCCCCOC(=O)c1c(C)[nH]c(/C=C2\N=C(c3ccc[nH]3)C=C2OC)c1C`, the growth was 5.83% (active). In the case of `COc1ccc(Nc2nc(Nc3cc(C)[nH]n3)c3cc(OC)c(OC)cc3n2)cc1`, the growth is reported as -74.4% [20 µM] (active). In the case of `O=C1c2c(c3c4cccnc4[nH]c3c3ccc4ccccc4c23)C(=O)N1O`, the growth is reported as 21.2% (inactive). With `CCOC(=O)c1c2c(n3ccc(NC(=O)CCN4CCCC4)cc13)C(=O)c1ncccc1C2=O` the growth was -82.9% (active). For `COC(=O)c1c(C)nc(C)c2c1C(=O)C(Br)=C(NCCN1CCOCC1)C2=O`, the growth was 92.1% (inactive). With `CCN1C(=O)N(CC)C2C1NC(=S)N2/N=C/C=C/c1ccccc1` (stereo not given) the growth was 25.6% (inactive). For `COCCNC(=O)Cc1cc(-c2ccc(Cl)cc2)n(-c2ccccc2)c1C`, the growth was 94.9% (inactive). In the case of `Cc1nn(C)c2ncnc(Nc3ccccc3Br)c12`, the growth is reported as 106% (inactive). In the case of `CCOC(=O)c1cnc2sc(-c3ccc(OC)cc3)nc2c1Cl`, the growth is reported as 114% (inactive). In the case of `C=C(CNCCO)[C@@H]1CC[C@]2(CO)CC[C@]3(C)[C@H](CC[C@@H]4[C@@]5(C)CCC(NCCO)C(C)(C)[C@@H]5CC[C@]43C)[C@@H]12` (stereo not given in full), the growth is reported as 73.8% (inactive). With `O=C1c2c(c3c4cc(F)ccc4oc3c3[nH]c4ccccc4c23)C(=O)N1O` the growth was 31.6% (inactive). `Cc1nn(-c2ccccc2)c(Oc2ccccc2)c1/C=N/NC(=O)Cn1c(=O)sc2ccccc21` was tested, and the growth was 72% (inactive). `O=S(=O)(Nc1ccc(Br)cc1)c1ccc(-c2cnc(C3CC3)o2)cc1` was tested, and the growth was 11.1% (inactive). With `O=C1c2ccccc2C(=O)c2cc(Cn3c[n+](Cc4ccc5ccccc5c4)c4ccccc43)ccc21` the growth was 64.4% (inactive). For `Cc1cc2c(c(C)n1)CN(C(=O)Nc1nc(-c3cncs3)ccc1N)C2`, the growth was 107% (inactive). With `CC(C)n1cc(C2=C(c3cccc4ccccc34)C(=O)NC2=O)c2cc(Br)ccc21` the growth was 46.7% (inactive). With `Oc1c(Cl)cc(Cl)c2ccc(CN3CCNCC3)nc12` the growth was 26.6% (inactive). `CCN1CCN(c2cc(C(=O)Nc3cccc(Nc4ccc5c(OC)cccc5n4)c3)cc(C(F)(F)F)c2)CC1` was tested, and the growth was 3.22% (active). For `C#CCOc1ccc(C2=NN(C)C3N=C(Cl)c4ncn(C)c4N23)cc1OCC#C` (stereo not given), the growth was 93.6% (inactive). For `CC(C)=CC(=O)C1C(=O)c2ccccc2C1=O`, the growth was 102% (inactive). For `COc1cc(NC(=O)c2cncnc2Nc2ccc3c(ccn3Cc3cccc(F)c3)c2)cc(OC)c1`, the growth was 29.6% (inactive). With `CCCC[N+]1(C)CCN=C1Cc1ccccc1` (stereo not given) the growth was 98.4% (inactive). In the case of `O=C(COc1ccc(/C=C2\Oc3ccccc3C2=O)cc1)Nc1nccs1`, the growth is reported as 110% (inactive). In the case of `CN1CCN(Cc2ccc(NC(=O)c3cncc(C#Cc4c(N)ncc5cc(F)ccc45)c3)cc2C(F)(F)F)CC1`, the growth is reported as -53.1% (active). With `Nc1cc(-c2ccc(Cl)cc2)nn1-c1nc(-c2ccc(Br)cc2)cs1` the growth was 106% (inactive). With `O=c1c(Cc2ccc(F)cc2)cc(-c2ccccc2)nn1C/C(=N/O)c1ccccc1` the growth was 58.7% (inactive).
